Screening results as filed in PubChem.
FECH inh: human FECH heme synthesis enzyme inhibition; P22830; calls only at 10 µM (by protocol); 20,000 tested, 3.3% active; purified FECH, Ni-mesoporphyrin absorbance 550 nm;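 active means enzyme reaction rate more than 3 SD below the solvent-only control wells on the same plate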;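 further: lower slope than DMSO wells means FECH inhibition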
Target sequence (P22830 whole entry, looked up): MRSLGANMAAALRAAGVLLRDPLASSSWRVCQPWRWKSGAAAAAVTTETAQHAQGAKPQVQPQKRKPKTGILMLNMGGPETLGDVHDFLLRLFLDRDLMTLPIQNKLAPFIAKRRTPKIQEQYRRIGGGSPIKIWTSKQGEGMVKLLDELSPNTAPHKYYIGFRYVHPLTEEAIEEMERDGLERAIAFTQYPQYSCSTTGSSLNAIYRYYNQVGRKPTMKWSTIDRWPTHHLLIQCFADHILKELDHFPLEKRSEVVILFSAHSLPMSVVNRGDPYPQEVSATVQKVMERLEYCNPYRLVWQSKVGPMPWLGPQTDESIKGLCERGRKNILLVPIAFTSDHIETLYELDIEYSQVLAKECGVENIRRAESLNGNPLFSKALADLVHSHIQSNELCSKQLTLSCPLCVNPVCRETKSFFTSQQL
Of the large screens only hits and unclear results are named; the others gave an inactive call. Only a selection was taken, and hits are over-represented in it overall.

O=C(O)c1cc(NS(=O)(=O)c2ccc(F)cc2)cnc1N1CCCCCC1	none
O=C(NCCc1ccccc1)c1cccn1-c1nnc(N2CCCCC2)s1	FECH inh active
COc1ccc(CNC(=O)CN2CCCN(Cc3cccc(Cl)c3)S2(=O)=O)cc1	none
C=CCSc1ncc(Cl)c(C(=O)NCCc2ccc(S(N)(=O)=O)cc2)n1	none
Cn1nc(CN2CCN(C(=O)c3ccccc3)CC2)c2c(Cl)cccc21	none
CC(NC(=O)c1cccc(Cn2cccn2)c1)c1nc2c(s1)CCCC2 (stereo not given)	none
Cc1ncsc1CCC(=O)N(C)Cc1csc(C(C)C)n1	none
Cc1ccccc1S(=O)(=O)N1CCN(Cc2nc3cccnc3n2-c2cccc(F)c2)CC1	none
CCC(NC(=O)CCNC(=O)c1ccccc1F)c1cc(C)ccn1 (stereo not given)	none
CC(=O)N1c2ccc(S(=O)(=O)N3CCOCC3)cc2CC1C(=O)N1CCOCC1 (stereo not given)	none
Cc1cc(C)cc(-n2c(CN3CCN(S(=O)(=O)c4cccc5nsnc45)CC3)nc3cccnc32)c1	FECH inh active
Cc1cccc(C(=O)Nc2nc3n(n2)C(c2ccc(Cl)cc2)C=C(c2ccccc2)N3)c1 (stereo not given)	FECH inh active
CN(Cc1ccccc1)c1ncccc1CNC(=O)CC1CNCCO1 (stereo not given)	none
Cc1cc(C)c(CN2CCCN(Cc3ccccc3)S2(=O)=O)c(C)c1	FECH inh active
CCN(CC)CCCNC(=O)C1CCN(c2ccc(-c3ccc(F)cc3)nn2)CC1	none
CCc1ccc(NS(=O)(=O)c2cc(C(=O)N3CCCCC3)cs2)cc1	none
Cc1nc(CN2CCN(C(=O)c3cnn(Cc4ccccc4)c3)CC2)no1	FECH inh active
Cc1cccc(CN2CCN(CC(=O)Nc3cc(C)ccc3C)S2(=O)=O)c1	FECH inh active
CCC(=O)Nc1cccc(C(=O)NCc2nc(Cc3cccs3)no2)c1	none
COc1ccc(-c2ncc3c(=O)n(Cc4c(C)cc(C)cc4C)c(=O)n(C)c3n2)cc1	none
Cc1cc(C)c(NC(=O)CN2CCN(Cc3ccc(F)cc3)S2(=O)=O)c(C)c1	FECH inh active
CCS(=O)(=O)N1CCN(c2cc(-c3ccc(C)cc3)ncn2)CC1	none
CCOc1ccc(Nc2nc(NCc3cccnc3)nc3c2cnn3-c2ccccc2)cc1	none
Cc1ccc(NC(=O)CN2C(=O)CC(c3ccccc3)=Nc3ccccc32)cc1	none
Cc1ccc(NC(=O)CN2C(=O)CN(C)C(=O)c3ccccc32)cc1	none
O=C(NC1CCCCC1)c1nc[nH]c1C(=O)N1CCCC1	none
CCOc1ccccc1N(Cc1nc2nc(C)cc(=O)n2[nH]1)C(=O)c1ccccc1F	none
COc1ccc(C2C=C(c3ccccc3)Nc3nc(NC(=O)c4ccccc4)nn32)cc1 (stereo not given)	none
Cc1cc(C)cc(-n2c(CN3CCN(S(=O)(=O)c4ccc(C)cc4C)CC3)nc3cccnc32)c1	none
CNC(=O)c1ccc(Cn2c(=O)c3cc(OC)c(OC)cc3n(CC(=O)NCCC(C)C)c2=O)cc1	FECH inh active
CCOc1ccccc1NC(=O)CN1CCN(Cc2ccc(F)cc2Cl)S1(=O)=O	FECH inh active
COCCNC(=O)C1CCCN(C2CCN(c3ccc4ccccc4n3)CC2)C1 (stereo not given)	none
CNC(=O)c1ccc(Cn2c(=O)c3cc(OC)c(OC)cc3n(CC(=O)N3CCC(C)CC3)c2=O)cc1	FECH inh active
O=C(NCc1ccccn1)C1(Oc2cccc3ncccc23)CCNCC1	none
CC(C)Cc1cc(C(=O)NC2CN(C)S(=O)(=O)c3ccsc32)on1 (stereo not given)	none
Cc1ccc(C)c(CC(=O)N2CCCC(O)(CO)C2)c1 (stereo not given)	none
COc1ccccc1CCCNC1CCc2ccccc2C1 (stereo not given)	none
NC(=O)C1CCN(C(=O)CN2c3ccc(Br)cc3-c3ccccc3S2(=O)=O)CC1	none
CCn1c(C2CCN(S(=O)(=O)c3ccc(C)c(C)c3)CC2)n[nH]c1=O	none
CCC(C(=O)Nc1ccc(Nc2nc(C)cc(Nc3ccc(C)cc3)n2)cc1)c1ccccc1 (stereo not given)	none
O=C(c1ccccc1)N1CCC(NCc2cnn(Cc3ccccc3)c2)CC1	none
CN(CC(=O)Nc1cnccn1)Cc1cc(-c2ccccc2)on1	none
Cc1cccc(N(Cc2nc3nc(C)cc(C)n3n2)C(=O)c2ccc(C(C)(C)C)cc2)c1	FECH inh active
O=C(O)C1CC(=O)N(Cc2nccn2Cc2ccccc2)C1 (stereo not given)	none
Cc1cccc(-c2ncc(CN3CCCN(C(=O)C4CCCO4)CC3)cn2)c1 (stereo not given)	none
CNC(=O)c1ccc(Cn2c(=O)c3cc(OC)c(OC)cc3n(CC(=O)N3CCCCC3C)c2=O)cc1 (stereo not given)	none
CCc1csc(CNC(=O)c2cc(C3CC3)[nH]n2)n1	none
CCC(Nc1cccc(OC)c1)C(=O)N(C)Cc1ncc(C)[nH]1 (stereo not given)	none
Cc1ccc(C(=O)N(Cc2nc3nc(C)cc(C)n3n2)c2ccc(Cl)cc2)cc1	none
CCCNC(=O)Cn1c(=O)n(Cc2ccc(C(=O)NCCC)cc2)c(=O)c2cc(OC)c(OC)cc21	none
CC(C)CCNC(=O)C1c2c(n(C)c3ccccc23)SCC(=O)N1c1ccc2c(c1)OCCO2 (stereo not given)	none
Cc1cc(C(=O)NCCN2CCCC(O)C2)c(NC(=O)C(C)(C)C)s1 (stereo not given)	none
CCS(=O)(=O)N1CCN(Cc2nc3cccnc3n2-c2ccccc2)CC1	none
CCOc1ccc(C(=O)Nc2cccc(OCc3cc(=O)n4cc(Cl)ccc4n3)c2)cc1	none
O=C(c1ccc2oc(=O)n(Cc3ccccc3)c2c1)N1CCN(Cc2ccccc2)CC1	FECH inh active
COc1ccccc1CNc1nc2nc(CN3CCN(c4ccccc4)CC3)cc(=O)n2[nH]1	none
CN(Cc1nc2ccsc2c(=O)[nH]1)C(=O)C(c1ccc(F)cc1)N(C)C (stereo not given)	none
CCS(=O)(=O)N1CCN(c2cc(-c3cccc(OC)c3)ncn2)CC1	none
Cc1cccc(CN(C)Cc2cn[nH]c2-c2ccc(F)cc2)c1O	none
CCOc1ccccc1NC(=O)CN1CCN(Cc2ccccc2C)S1(=O)=O	FECH inh active
Cc1ccc(C(=O)N(Cc2nc3nc(C)cc(C)n3n2)c2ccc(F)cc2)cc1	none
COc1ccc2c(C)c(C(=O)N3CCC(Nc4ncccn4)CC3)oc2c1	none
Cc1cc(C)n2nc(CN(C(=O)c3ccc(C(C)(C)C)cc3)c3cccc(Cl)c3)nc2n1	none
Cc1ccc(C)c(NC(=O)CN2CCN(Cc3ccccc3C)S2(=O)=O)c1	none
Cc1nc(C(C)C)cc(N(C)Cc2ncccc2C)n1	FECH inh active
CCc1csc(CNC(=O)c2cc(COc3ccccc3F)[nH]n2)n1	none
CCOc1ccc(NC(=O)CN2CCCN(Cc3cccc(Cl)c3)S2(=O)=O)cc1	FECH inh active
CN(C)c1cc(NC2CCS(=O)(=O)CC2)ncn1	none
Cc1ccc(Nc2c(-c3ccc4c(c3)CCCC4)c(=O)c2=O)c(Cl)c1	none
COc1ccc(CN2CCNCC(CC(=O)O)C2)c(OC)c1OC (stereo not given)	none
CCCc1[nH]ncc1C(=O)N1CCC2(CCCO2)CC1	none
COCCCNC(=O)c1ccc(Cn2c(=O)c3cc(OC)c(OC)cc3n(CC(N)=O)c2=O)cc1	none
COc1ccc(-c2cc(N3CCN(C(=O)NC(C)(C)C)CC3)ncn2)cc1	none
Cc1ccccc1-c1cc(O)c2c(c1)CN(C(=O)[C@H](C)n1cnnn1)CCO2	none
CCN(CCCNC(=O)C1CCCN1c1nnc(N2CCCC2=O)s1)Cc1ccccc1 (stereo not given)	none
COC(=O)[C@@H]1C[C@H](NC(=O)c2nc(C(C)C)cs2)CN1C	none
COc1ccc(NC(=O)c2ccc(CN3C(=O)CCn4nc(C)cc43)cc2)cc1OC	none
OCCCNc1nc(Nc2ccc(Cl)cc2)c2cnn(-c3ccccc3)c2n1	none
N[C@H]1CN[C@H](C(=O)NCc2ccccc2OC(F)(F)F)C1	none
Cc1ccccc1C1=CCN(c2ncc(NS(=O)(=O)c3ccc(F)c(F)c3)cc2C(=O)O)CC1	none
CCOc1ccc(S(=O)(=O)Nc2cnc(N(CC)CC)c(C(=O)O)c2)cc1	none
CCC(=O)Nc1nc2n(n1)C(c1ccc(Cl)cc1)C=C(c1ccc(Cl)cc1)N2 (stereo not given)	none
